According to PubChem BioAssay AID720494 (Broad Institute, 2013):
The other results are listed elsewhere or left out. Active and inactive are the calls of the source. The limit is not given here; nearly all actives have AC50 up to about 14 µM.

Test: AlphaScreen signal interference counter-screen, dose response, artefact control, biochemical, cherry-picked samples, luminescence (AID 720494)
Details: series mostly up to 12 µM

Structure (SMILES) | AC50
CN(C)CCNC(=O)c1cccc(-c2cnc3c(NC=O)cc(-c4cccc(C(F)(F)F)c4)cn23)c1 | inactive
O=C(NCCc1cccc(F)c1)C1CCCN(c2nc3ccccc3s2)C1 (stereo not drawn) | inactive
Cc1ccc(NC(=S)N(CCCN2CCCC2)Cc2cccn2Cc2ccc(Cl)cc2)cc1 | inactive
Cc1ccc(Nc2cc(C)nc3c(C)ccc([N+](=O)[O-])c23)cc1 | inactive
C[C@H]1CN([C@@H](C)CO)C(=O)c2c(c3ccccc3n2C)-c2ccccc2CO[C@@H]1CN(C)Cc1ccc2c(c1)OCCN2C | inactive
COc1ccc(-c2ccc3[nH]c4c(c3c2)CCN2C[C@H]3[C@H](C)ON(C)[C@H]3C[C@@H]42)cc1 | inactive
COc1ccc(N2CCN(C3CCCCC3NS(=O)(=O)c3ccccc3)CC2)cc1 (stereo not drawn) | inactive
CCN(CC)CCOc1ccc2c(c1)C(=NNC(=O)c1ccccn1)c1cc(OCCN(CC)CC)ccc1-2 | inactive
COc1ccc2sc(N(CCCN(C)C)C(=O)c3ccc(S(=O)(=O)N(C)C4CCCCC4)cc3)nc2c1 | inactive
Cc1c(C)n(Cc2ccc(Cl)cc2)c2ccc(C(=O)NCCCN3CCOCC3)cc12 | inactive
COc1ccc2c(c1)c(=Cc1ccc(N(C)C)cc1)c1cc(-c3ccccc3)[n+](C)n12 | 3.02 µM (active)
Cc1cc(N=Nc2ccc3ccccc3c2)ccc1O | 11.2 µM (active)
COc1ccc2[nH]c3c(C)c4cc[n+](C)cc4c(C)c3c2c1 | inactive
